Experimental data from PubChem BioAssay AID1347426 (Functional Genomics Laboratory (NCATS/FGL), 2020).
Screen size: about 31,000 sequences; about 1,400 (4.5%) were called active. The entries come from a sample that favours actives as a whole. Values without a mark were called inactive.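 Rule for the calls: active = median seed-adjusted z-score above 1 or below -1; inactive = the rest.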

assay: Novel Modifiers of Survival Motor Neuron (SMN) Protein: Gene Identification via Genome-wide siRNA Screen; conditions: HEK293T SMN2-luciferase reporter, siRNA knockdown, 72 h; actives lie on both sides;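 note: luminescence tracks full-length SMN protein made from the SMN2 reporter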
Description: Spinal muscular atrophy (SMA) is the most common neuromuscular autosomal recessive disorder and one of the leading genetic causes of infant death. SMA results from mutations inducing loss of function or deletion in the survival of motor neuron-1 gene (SMN1), leading to deficiency of the survival motor neuron (SMN) protein. Although a second nearly identical gene, SMN2, is retained in humans, its expression primarily produces an aberrantly spliced isoform that is largely unstable and quickly degraded. We performed a genome-wide RNAi screen using a cell-based reporter assay to identify genes and pathways that modulate SMN protein stability. The screen identified over 200 genes that led to the greatest increase or decrease in luciferase expression.
Using HEK293T cells stably expressing a luciferase reporter that combines the promoter and splicing based cassettes in tandem with the major portion of the native SMN2 cDNA with luciferase, we performed a genome-wide RNAi screen to identify modulators of SMN protein levels. Luciferase is expressed when full-length SMN protein is generated with luminescence signal proportional to SMN protein levels. Our luciferase-based reporter assay was used to screen Ambion Silencer Select Human Druggable Genome siRNA library (10418 genes, 3 unique siRNAs per gene) using lipid-based reverse transfection.
Briefly, 1 pmol of each siRNA was spotted to a well of a 384-well plate (Corning, Corning, NY) and 20 microL of serum-free DMEM containing […] of Lipofectamine RNAiMax (Life Technologies, Carlsbad, CA) was then added to each well. Transfected cells were maintained at 37 degrees C in 5% CO2 for 72 hours, 20 microL of ONE-Glo Reagent (Promega) was added to wells for luciferase quantification. Raw luminescence reads were normalized to Ambion(R) Silencer(R) Negative Control #2 siRNA, then log10 transformed. A robust statistical measure of median absolute deviation (MAD) to standardize siRNA activities from each screen. Common Seed Analysis was used to help prioritize clean hits as opposed to those appearing to arise from seed based off-target effects. Candidate modulators were defined as the genes having a MAD score greater than 1.0 or less than -1.0.

Sequence	median seed-adjusted z-score
GCAUCGUUUCUAUGAACUUTT against KCNB2	1.22 (active)
GCAGAAACCCAGAUCGAGATT against PLAT	0.246
AGAGUGUGCCGGUUACCCATT against CD8B	0.174
GAUGAACCCUGGAACUUCATT against ZNF354B	0.393
CCAACGACGUGGUGCAGAATT against CLDN14	-0.456
CGAACUCCGCUUUUUCUUATT against FZD7	-0.159
CCAGUACACUUUUGUCUGATT against CDC5L	-0.628
GGACUCUUCUUUAGCUUUATT against TSPAN31	-1.13 (active)
AGAAGUUCAUGGUCGGAGATT against SULT1A1	-0.26
AGAAUUCUUCGAUCACAAATT against KCNMB3	0.513
GGACCAGAGAGACUUCAUUTT against ASTL	0.722
CGGUGACUCUUUAUGCACATT against PMPCB	0.507
GCUUUCUACAAGUAUAAGATT against ERO1LB	0.565
GAAGAUGUAUGGAAUUCUUTT against DARC	0.0814
AGAGGUUUGGCAGAAAUACTT against NPFF	-0.631
GGAUAUAAUGAGAUAUGUUTT against ETF1	-1.12 (active)
GAAUUGAAACGAGCUAGAATT against TAF13	-0.919
GAUGUGAAAUGGAGAAGUATT against KLF5	-0.338
AAUCGAUCCUCAAUCCUUATT against ZNF676	-0.499
GCUACUUCUCAGUUGCUAATT against NDST4	0.426
CAUCAUUACCAGAGCUACATT against RLN1	0.0637
CAUGCUCGUGGGUAACAAATT against RAB25	-0.04
GGCCUACUGUGGAAUUGGATT against TTC3	-1.17 (active)
AAAUCUUCGUGAACUUGGATT against MMD	0.193
GAAUGGAGGUCAACUAUAUTT against UBE2E2	-1.77 (active)
GCAUUUCCCAAGACGUGGATT against ZFYVE28	0.0678
AAAUUCCCGUCAUUGAAAATT against SNRPA1	-2.71 (active)

Sequence	median seed-adjusted z-score
GGUCCAUCCAAAUUGUGGATT against CYP21A2	-0.26
GCUACAGUCUCUACCCUGATT against BARX1	1.63 (active)
GCUUUGUGGUGUGGAGUAUTT against LTB4R	0.498
GAGCAUCUUUGAUCGAGAATT against SPINK5	0.26
CGAUCAAUGUUAGAAGUUATT against ACTR2	0.548
CGAACAAAACGGGCCUGGATT against FOXA2	0.883
GCACAUAAGGAGGCGAUUATT against WDR33	3.27 (active)
GGAGAUAGAACCUUCCAGATT against HLA-B	-0.355
GCAGAGGAGUCAAUGCUAUTT against ARL8B	-0.477
UGAAGUUGCUGGACGCGUATT against DAD1	-0.45
UGAUCAUUGUCCCUACAGATT against SERPINA3	0.125
CCUCCUUGUUAGUGUCUUUTT against CLEC11A	-1.1 (active)
UUCCCAUAUUUAUUCGGACTT against AMH	-0.255
GCAGGGUGCACAUAUCAUUTT against VNN3	0.343
GCAGGUAGCUCAUAUGUUUTT against WDR31	0.796
GCACCAAGCAUUAUGAAAATT against SDCBP	0.0325
CGCUUAACAUUGGAGUUCATT against ATG7	-0.328
UCAUGCUCAUUGGGAAUAATT against RAB2B	0.882
CAAUGGAUCGGCUUCCUUATT against ADRA2B	0.00853
GCGACUUCAUGAUAGCAUATT against CAMK2D	0.0676
CGACUCCGGAGGAUUGAAATT against GSX2	-0.621
GCACUACGGACCAUAGUUATT against NRF1	0.608
GGCAGAUAACUGAACGAGATT against HECW2	0.38
AGUUUCAUUUCAAUAAGUATT against HOXD1	0.144
CCUUCUACAGGAUCUCCAATT against ADRA1A	-1.06 (active)
GCUUGACUUCAAAACUAAATT against SERPIND1	0.133
CCAUUAUCGCUGUCUUCUATT against CXCR7	-0.511
